In PubChem BioAssay AID2685 (National Center for Advancing Translational Sciences (NCATS), 2010):
Hit rate of the full screen: of about 320,000 compounds, about 2,100 (0.66%) were called active. About 53% were inconclusive and are not listed. The call rests on the fitted dose curve; in most records, active means well fitted inhibition curve with a large enough effect in the signal ratio, with a control signal flat (not every such curve was filed as active); inconclusive means small, poorly fitted or top-dose-only effect, or effect the other way, or a change in a side signal; inactive means flat fitted curve, though single readings scatter; the % refers to the signal ratio. For the sample, actives were picked, then their nearest neighbours and some compounds at random.

Assay: qHTS Assay for Lipid Storage Modulators in Drosophila S3 Cells;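 on cell number change: cells counted by Cell Tracker Red CMTPX staining in the red channel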; on lipid storage change, negative = inhibition: on the % scale 0 is the no-effect control and ±100 the full control effect
Details: BODIPY lipid droplet fluorescence, 18-24 h, cells fed with added oleic acid; cell number change: measured here: cell count max response; series mostly up to 46.1 µM; lipid storage change, negative = inhibition: at the top concentration
How it was run: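 Drosophila S3 cells loaded with oleic acid (400 uM, as added) and compounds at several concentrations; lipid droplets imaged by 488-nm laser-scanning cytometry, 500–530 nm intensity and object ratio to cell channel. Percent activity normalized to 20 uM Triacsin C.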
Potency means the concentration at half of the fitted maximal effect.

SMILES	outcome	cell number change [%]	Potency	lipid storage change, negative = inhibition
CNC(=S)N/N=C/c1cn(Cc2ccc(F)cc2)c2ccccc12	inactive	-3.02		
COC(=O)c1c(NC(=O)CC2Nc3ccccc3NC2=O)sc(C)c1C (configuration not stated)		18.7		-27% (inactive)
CC(=O)Nc1ccccc1/C=C/c1ccc2c(C)cc(C)c(O)c2n1		8.64		14.1% (inactive)
O=C(NCc1ccncc1)c1ccc(Cl)c(S(=O)(=O)N2CCOCC2)c1		18.6		9.55% (inactive)
COc1ccc(OC)c2sc(NC(=O)c3ccc(S(=O)(=O)N4CCOCC4)cc3)nc12		4.36		4.31% (inactive)
CCN(CC)CCCNC(=O)c1[nH]c(C)c(C(=O)NC2CCCCC2)c1C		-5.4	25.9 µM (active)	
CC(NC(=O)C1CCCCC1)C(=O)NC1=NCCS1 (configuration not stated)		-6.79	20.6 µM (active)	
Cc1ccc(N2C(=O)C3C4C=CC(CC4)C3C2=O)c([N+](=O)[O-])c1 (configuration not stated)	inactive			
CCn1c(SCC(=O)NC2CC2)nnc1C(C)Oc1ccccc1 (configuration not stated)	inactive			
O=C(COc1ccc(Cl)cc1Cl)N/N=C/c1ccc(OC2OC(CO)C(O)C(O)C2O)cc1 (configuration not stated)	inactive	14.9		
CCOC(=O)c1csc(NC(=O)C(C)(C)C)n1		-3.51		-3.09% (inactive)
COc1ccccc1NS(=O)(=O)c1cccc(C(=O)NNC(=O)C(NC(N)=O)C(C)C)c1 (configuration not stated)		-2.91		-8.45% (inactive)
O=C(NC(=S)Nc1ccc(S(=O)(=O)Nc2nccs2)cc1)c1ccccc1F		13		0.875% (inactive)
CCN(CC)CCNC(=O)c1ccccc1N		-10.7	23.1 µM (active)	
CCCCC(=O)NS(=O)(=O)c1ccc(N=NN2CCOCC2)cc1		-7.29		1.16% (inactive)
CC(=O)Nc1cccc(C(=O)NC2CCCc3c2cnn3-c2ccc(C(C)(C)C)cc2)c1 (configuration not stated)		-22.8		-8.75% (inactive)
Cc1cccc(NC(=O)CC2C(=O)NC3CCCCC3N2C(=O)c2ccccc2Cl)c1 (configuration not stated)	inactive	7.35		
O=C(Nc1ccccc1Cl)Nc1ccccc1Cl		-0.979		-9.54% (inactive)
O=C(Nc1ccc(Cl)c([N+](=O)[O-])c1)c1ccc2c(c1)OCCO2		0.135		2% (inactive)
COc1ccc(-c2ccc3c(c2)S(=O)(=O)c2cccc(C(=O)O)c2C3=O)cc1OC		0.722		0.601% (inactive)
Clc1ccc(CNC2CCCC2)cc1		-30.8	20.6 µM (active)	
Cc1ccc(C)c(CN2CCC(CNC(=O)Nc3cccc(Cl)c3C)CC2)c1		-2.78	25.9 µM (active)	
CCOC(=O)C1[C@H]2C(=O)N(C(C)c3ccc(OC)cc3)C[C@]23C=C[C@H]1O3 (some centres not stated)		-3.61		4.99% (inactive)
Cc1ccc(NC(=O)c2cc(-n3cnnc3)ccc2Cl)cc1		-2.68		10.7% (inactive)
CCCn1c(SCC(=O)Nc2ccc(NC(C)=O)cc2)nc2c1c(=O)n(C)c(=O)n2C	inactive	7.69		

SMILES	outcome	cell number change [%]	Potency	lipid storage change, negative = inhibition
Cc1ccccc1-c1nc(CSc2nc3c(c(=O)[nH]2)CCC3)c(C)o1		-21.7		29% (inactive)
O=C(CSc1nc2ccccc2s1)N1c2ccccc2Sc2ccccc21	inactive	-7.47		
CCC(O)C1CCN(C(=O)c2cc(COc3ccc4ncccc4c3)on2)CC1 (configuration not stated)	inactive			
Cc1cc(C)cc(OCC(=O)OCC(=O)NCc2ccco2)c1		10.8	23.1 µM (active)	
NS(=O)(=O)c1ccc(CCNC(=O)CSc2ccc3ccccc3c2)cc1				2.99% (inactive)
CNS(=O)(=O)c1cccc2cccnc12		10		11.3% [at 9.22 µM] (inactive)
COc1ccc2c(C)cc(N3CCCCCC3)nc2c1		23.5		28.5% (inactive)
O=C(COc1ccccc1)N1CCNC1=O		-10.9	11.6 µM (active)	
CC(=O)NC(CC(=O)OC(C)C(=O)Nc1ncc(Cl)cc1Cl)c1ccccc1 (configuration not stated)	inactive			
CCCCCCSc1cccc(-c2nc3cc(C)ccn3c2NC2CCCCC2)c1		-11.8		-7.42% (inactive)
CCOc1ccc(NS(=O)(=O)c2ccc(C(=O)N3CC(C)OC(C)C3)cc2)cc1 (configuration not stated)		-12.2	25.9 µM (active)	
O=[N+]([O-])c1cc2c(cc1Br)CCN2		-0.505		21.7% (inactive)
CN(C)S(=O)(=O)c1ccc(C(=O)Oc2coc(CSc3ncccn3)cc2=O)cc1		6.85		-6.42% (inactive)
Cc1ccccc1S(=O)(=O)Oc1ccccc1C(=O)Oc1ccccc1		-11.7		-2.83% (inactive)
O=C(COC(=O)c1ccccc1)NC1CCCC1		-13.7		-8.07% (inactive)
CCOCCc1nnc(NC(=O)CCS(=O)(=O)c2ccccc2)s1	inactive	-12		
COCCCNc1nc(-c2ccc(Cl)cc2)nc2ccccc12	inactive			
CC(=O)c1ccc(S(=O)(=O)N2CCN(CC(=O)Nc3ccccc3C(=O)NC3CC3)CC2)cc1		-1.96	6.51 µM (active)	
CCOC(=O)N1CCN(CC(O)COc2ccccc2C(C)C)CC1 (configuration not stated)	inactive	-2.25		
CN(C)c1ccc(C#Cc2ccc3cc(CCO)oc(=O)c3c2)cc1		24		-0.121% (inactive)
CC(=O)NCCNC(=O)c1ccc(-n2c(C)ccc2C)cc1	inactive	-0.679		
COc1ccccc1NC(=S)NC1CCCCC1		22.1		-1.18% (inactive)
Cn1c(SCC(N)=O)nnc1-c1ccc(C(C)(C)C)cc1		-9.51		-7.75% (inactive)
COc1cc2c(cc1NC(=O)c1ccc(C(C)(C)C)cc1)CCCC2		-19.1	16.4 µM (active)	
